Measurements: PubChem BioAssay (Tox21)
Records with an inconclusive call do not appear. Active and inactive are the calls of the source. Unless noted, calls follow the shape of the dose curve; as a rule, active = well fitted curve in the direction sought with a large enough effect in the repeat runs; inconclusive = weak or mixed curves; inactive = no such curve, though single readings can be large; an effect the other way counts as inactive or inconclusive.

Experiments:
[1] = qHTS assay to identify small molecule antagonists of the estrogen related receptor (ERR) signaling pathway (AID 1224819; also: nearly all actives have a fitted effect of over 50% in size; also: potency is read from the fitted curve at half-maximal effect); details: ERR reporter cell line, luciferase inhibition; series mostly up to 46.1 µM
Summary of the method: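 Seed ERR cells 2,000/well; rest 6 h at 37 C/5% CO2; pin compounds in DMSO; incubate 18 h at 37 C; add One-Glo; wait 30 min at room temperature; measure luminescence.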

[2] = qHTS assay to identify small molecule agonists of the estrogen related receptor (ERR) signaling pathway (AID 1224820); details: ERR reporter cell line, luciferase agonist mode; series mostly up to 46.1 µM; also: potency is read from the fitted curve at half-maximal effect
Summary of the method: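 Cells: ERR line from NTP, 2,000/well. Pre-incubation 6 h, 37 C/5% CO2. Compound (DMSO) pin transfer, 18 h 37 C. One-Glo, 30 min RT, luminescence.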

[3] = tested on: estrogen-related receptor alpha (ERRalpha) with PGC-1alpha coactivator, human; assay: qHTS assay to identify small molecule antagonists of the estrogen related receptor signaling pathway with the pleiotropic PPARgamma coactivator (PGC) (AID 1224821; calls by dose curve; also: nearly all actives have a fitted effect of over 50% in size; also: potency is read from the fitted curve at half-maximal effect); details: ERR/PGC reporter cell line, luciferase, antagonist mode; series mostly up to 46.1 µM
Summary of the method: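 Luminescent read-out (One-Glo, 30 min at room temperature) following 18 h treatment of PGC/ERR cells at 37 C with compounds delivered in DMSO. Cells had settled 6 h at 37 C/5% CO2 before dosing.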

[4] = qHTS assay to identify small molecule antagonists of the estrogen related receptor signaling pathway with the pleiotropic PPARgamma coactivator (PGC) cell viability counter screen (AID 1224822; also: potency is read from the fitted curve at half-maximal effect;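 also: viability read after 17.5 h compound exposure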); details: ERR/PGC reporter cell line viability counter screen; series mostly up to 46.1 µM
Summary of the method: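 Cells: PGC/ERR, 2,000/well, 1536-well format. Pre-incubation 6 h, 37 C/5% CO2. Compound exposure 17.5 h, 37 C. Detection: CellTiter-Fluor, 30 min, fluorescence.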

[5] = qHTS assay to identify small molecule agonists of the estrogen related receptor signaling pathway with the pleiotropic PPARgamma coactivator (PGC) (AID 1224823); details: ERR/PGC reporter cell line, luciferase agonist mode; series mostly up to 46.1 µM; also: potency is read from the fitted curve at half-maximal effect
Summary of the method: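 Steps: plate PGC/ERR cells at 2,000 cells/well; incubate 6 h, 37 C/5% CO2; pin-transfer compounds (DMSO); incubate 18 h, 37 C; add One-Glo; 30 min RT; read luminescence.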

[6] = molecular target: Luciferin 4-monooxygenase (Photinus pyralis) (UniProt P08659); assay: qHTS assay to identify small molecule inhibitors of firefly luciferase (AID 1224835); also: nearly all actives have a fitted effect of over 25% in size; details: purified P. pyralis luciferase, luminescence inhibition; series mostly up to 115 µM
Summary of the method: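 Biochemical qHTS: compounds run as interplate titrations against purified firefly enzyme, with D-luciferin and ATP each at its KM concentration. Light output recorded by CCD imaging.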

[7] = qHTS assay to identify small molecule agonists of the constitutive androstane receptor (CAR) signaling pathway - cell viability counter screen (AID 1224836); details: HepG2-CYP2B6-hCAR viability, CellTiter-Fluor, 23 h, PK11195 added to every well; series mostly up to 92.4 µM; also: nearly all actives have a fitted effect of over 45% in size
Summary of the method: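 Fluorescence from CellTiter-Fluor indicates live cells after 23 h exposure. The human hepatoma line expresses hCAR and a CYP2B6-2.2kb reporter. Incubation medium contains 0.75 uM PK11195 (final).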

[8] = qHTS assay to identify small molecule antagonists of the constitutive androstane receptor (CAR) signaling pathway - cell viability counter screen (AID 1224837); details: HepG2-CYP2B6-hCAR viability, CellTiter-Fluor, 23 h, co-treated with 50 nM CITCO; series mostly up to 92.4 µM; also: nearly all actives have a fitted effect of over 45% in size
Summary of the method: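 HepG2-CYP2B6-hCAR cells, 2500/well, 4 hr pre-incubation; compound titration, 15 conc.; CITCO 50 nM final; 23 hr, 37 C/5% CO2; CellTiter-Fluor, fluorescence intensity.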

[9] = molecular target: Nuclear receptor subfamily 1 group I member 3 (Homo sapiens) (UniProt Q14994); assay: qHTS assay to identify small molecule antagonists of the constitutive androstane receptor (CAR) signaling pathway (AID 1224838); details: HepG2-CYP2B6-hCAR luciferase, CITCO-stimulated, 24 h; series mostly up to 92.4 µM;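 also: HepG2 cells stably expressing hCAR with CYP2B6 luciferase reporter stimulated by CITCO; nearly all actives have a fitted effect of over 40% in size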
Summary of the method: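 HepG2-CYP2B6-hCAR cells; 4 h pre-incubation; cpd (15 conc) + CITCO 50 nM final; 24 h, 37 C/5% CO2; ONE-Glo, luminescence.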

[10] = molecular target: Nuclear receptor subfamily 1 group I member 3 (Homo sapiens) (UniProt Q14994); assay: qHTS assay to identify small molecule agonists of the constitutive androstane receptor (CAR) signaling pathway (AID 1224839); details: HepG2 hCAR CYP2B6-luciferase, agonist mode, 24 h; series mostly up to 92.4 µM;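 also: HepG2 cells stably carrying human CAR and a CYP2B6 luciferase reporter; nearly all actives have a fitted effect of over 15% in size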
Summary of the method: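 Stable hCAR/CYP2B6-2.2kb HepG2 line in DMEM with 10% FBS; compounds (15 concentrations) and 0.75 uM PK11195 final, 24 h at 37 C/5% CO2, then ONE-Glo luminescence after 30 min.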

[11] = qHTS assay to identify small molecule antagonists of the estrogen related receptor signaling pathway with the pleiotropic PPARgamma coactivator (PGC) from Tox21 10K library - cell viability counter screen (AID 1224840; active = well fitted cell-killing curve with a large enough effect in the repeat runs, not every such curve was filed as active; also: nearly all actives have a fitted effect of over 40% in size); details: PGC/ERR reporter cells viability, CellTiter-Fluor, 17.5 h; series mostly up to 92.4 µM
Summary of the method: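 PGC/ERR cells, 2,000/well; 6 h pre-incubation 37 C/5% CO2; cpd in DMSO via pin tool; 17.5 h 37 C; CellTiter-Fluor, 30 min; fluorescence.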

[12] = qHTS assay to identify small molecule antagonists of the estrogen related receptor signaling pathway with the pleiotropic PPARgamma coactivator (PGC) from Tox21 10K library (AID 1224841; call rule not given here; also: actives are mostly falling curves and most rising ones were filed inactive; nearly all actives have a fitted effect of over 50% in size); details: PGC/ERR reporter cell line, ONE-Glo luciferase, 18 h; series mostly up to 92.4 µM
Summary of the method: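 PGC/ERR cell line, 2,000 cells/well; 6 h pre-incubation 37 C/5% CO2; compounds (DMSO) pinned in; 18 h, 37 C; One-Glo, 30 min RT; luminescence.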

[13] = qHTS assay to identify small molecule agonists of the estrogen related receptor signaling pathway with the pleiotropic PPARgamma coactivator (PGC) from Tox21 10K library (AID 1224842); details: PGC/ERR reporter cell line, luciferase ONE-Glo, 18 h; series mostly up to 92.4 µM; also: nearly all actives have a fitted effect of over 15% in size
Summary of the method: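 PGC/ERR reporter cell line, 2,000 cells per well, incubated 6 h at 37 C before 23 nL compound in DMSO was added. After 18 h at 37 C, One-Glo luminescence read following 30 min at room temperature.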

[14] = molecular target: Thyrotropin receptor (Homo sapiens) (UniProt P16473); assay: qHTS assay to identify small molecule agonists of the thyroid stimulating hormone receptor (TSHR) signaling pathway (AID 1224843; calls by dose curve; also: nearly all actives have a fitted effect of over 45% in size; also: potency is read from the fitted curve at half-maximal effect); details: TSHR-HEK293 cells, cAMP HTRF, agonist mode, 30 min; series mostly up to 92.4 µM
Summary of the method: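 TSHR-HEK293 cells in agonist mode, 30 min room-temperature step, then cAMP measured by competitive HTRF (cAMP-d2 with anti-cAMP cryptate) after 1 h at room temperature. Tested at 15 concentrations in triplicate.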

[15] = qHTS assay to identify small molecule agonists of the hypoxia (HIF-1) signaling pathway - cell viability counter screen (AID 1224844; calls by dose curve; also: nearly all actives have a fitted effect of over 50% in size); details: HRE-bla ME-180 viability, CellTiter-Glo luminescence, 17 h; series mostly up to 76.8 µM
Summary of the method: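 ME-180 HRE-bla cells, 2,000/well, 0.5% dialyzed FBS; 5 hr settle, 17 hr compound at 37C/5% CO2; CCF4-AM reporter read first, then CellTiter-Glo luminescence after 30 min RT.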

[16] = qHTS assay to identify small molecule agonists of H2AX (AID 1224845; active = well fitted activation curve with a large enough effect in the signal ratio in the repeat runs, not every such curve was filed as active; the % refers to the signal ratio); details: CHO-K1 phospho-H2AX Ser139 HTRF, 3 h; series mostly up to 154 µM
Summary of the method: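 Wild-type CHO-K1 cells, plated overnight, exposed 3hr at 37C to 15 concentrations (0.76% DMSO final). Lysed, then HTRF anti-pH2AX (S139) cryptate and anti-H2AX-d2 antibodies, 24 hr room temperature; 665/620 nm emission read.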

[17] = qHTS assay to identify small molecule agonists of the hypoxia (HIF-1) signaling pathway (AID 1224846; active = well fitted activation curve with a large enough effect in the signal ratio in the repeat runs, not every such curve was filed as active; the % refers to the signal ratio); details: HRE-bla ME-180 cells, beta-lactamase ratio, 17 h; series mostly up to 76.8 µM
Summary of the method: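 Cell line: CellSensor HRE-bla ME-180; 2,000 cells/well; 0.5% dialyzed FBS; 5 h preincubation; DMSO compound pin transfer; 17 h, 37C, 5% CO2; CCF4-AM added; bla FRET signal scored for activation.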

[18] = qHTS assay to identify small molecule agonists of H2AX - cell viability counter screen (AID 1224847; calls by dose curve; also: top concentration of the series differs between compounds; nearly all actives have a fitted effect of over 30% in size); details: CHO-K1 viability, CellTiter-Glo luminescence, 3 h; series mostly up to 154 µM
Summary of the method: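 Viability of CHO-K1 (wild type) cells after 3 hr compound exposure was measured by CellTiter-Glo luminescence.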

[19] = qHTS assay to identify small molecule antagonists of the estrogen related receptor (ERR) signaling pathway from Tox21 library (AID 1224848); details: ERR reporter cell line, luciferase antagonist mode, 18 h; series mostly up to 92.4 µM; also: nearly all actives have a fitted effect of over 50% in size
Summary of the method: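 ERR reporter cell line (from NTP) seeded 2,000 cells/well, rested 6 h at 37 C/5% CO2, then pin-dosed with compounds in DMSO. After 18 h at 37 C, ONE-Glo added; luminescence read after 30 min at room temperature.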

Measured: Potency

Sequence of Nuclear receptor subfamily 1 group I member 3 (Homo sapiens) (Q14994 whole entry, looked up): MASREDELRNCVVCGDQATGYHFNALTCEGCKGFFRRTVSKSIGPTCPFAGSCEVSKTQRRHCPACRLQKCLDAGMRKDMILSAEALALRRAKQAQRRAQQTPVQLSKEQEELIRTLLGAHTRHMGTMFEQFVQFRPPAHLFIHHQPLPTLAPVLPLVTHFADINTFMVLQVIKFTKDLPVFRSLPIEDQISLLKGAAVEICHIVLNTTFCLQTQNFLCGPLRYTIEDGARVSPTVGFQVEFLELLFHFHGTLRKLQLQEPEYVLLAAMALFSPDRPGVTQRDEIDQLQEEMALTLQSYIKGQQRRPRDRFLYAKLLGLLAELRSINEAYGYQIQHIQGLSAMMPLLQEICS
Sequence of Luciferin 4-monooxygenase (Photinus pyralis) (P08659 whole entry, looked up): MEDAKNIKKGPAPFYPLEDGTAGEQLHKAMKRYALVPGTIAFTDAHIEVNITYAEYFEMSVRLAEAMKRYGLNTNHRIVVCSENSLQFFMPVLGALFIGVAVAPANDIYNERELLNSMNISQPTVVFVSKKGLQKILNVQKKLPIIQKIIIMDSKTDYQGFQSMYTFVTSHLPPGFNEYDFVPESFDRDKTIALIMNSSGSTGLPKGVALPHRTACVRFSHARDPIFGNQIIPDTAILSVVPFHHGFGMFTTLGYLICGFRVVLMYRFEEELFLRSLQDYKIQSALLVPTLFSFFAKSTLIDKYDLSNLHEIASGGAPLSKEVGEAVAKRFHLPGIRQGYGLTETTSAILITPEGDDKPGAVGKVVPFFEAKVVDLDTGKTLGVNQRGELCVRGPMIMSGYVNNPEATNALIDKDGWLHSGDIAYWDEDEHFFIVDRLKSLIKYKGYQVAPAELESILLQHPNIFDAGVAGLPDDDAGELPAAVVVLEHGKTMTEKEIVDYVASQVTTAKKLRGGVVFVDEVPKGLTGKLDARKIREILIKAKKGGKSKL
Sequence of Thyrotropin receptor (Homo sapiens) (P16473 whole entry, looked up): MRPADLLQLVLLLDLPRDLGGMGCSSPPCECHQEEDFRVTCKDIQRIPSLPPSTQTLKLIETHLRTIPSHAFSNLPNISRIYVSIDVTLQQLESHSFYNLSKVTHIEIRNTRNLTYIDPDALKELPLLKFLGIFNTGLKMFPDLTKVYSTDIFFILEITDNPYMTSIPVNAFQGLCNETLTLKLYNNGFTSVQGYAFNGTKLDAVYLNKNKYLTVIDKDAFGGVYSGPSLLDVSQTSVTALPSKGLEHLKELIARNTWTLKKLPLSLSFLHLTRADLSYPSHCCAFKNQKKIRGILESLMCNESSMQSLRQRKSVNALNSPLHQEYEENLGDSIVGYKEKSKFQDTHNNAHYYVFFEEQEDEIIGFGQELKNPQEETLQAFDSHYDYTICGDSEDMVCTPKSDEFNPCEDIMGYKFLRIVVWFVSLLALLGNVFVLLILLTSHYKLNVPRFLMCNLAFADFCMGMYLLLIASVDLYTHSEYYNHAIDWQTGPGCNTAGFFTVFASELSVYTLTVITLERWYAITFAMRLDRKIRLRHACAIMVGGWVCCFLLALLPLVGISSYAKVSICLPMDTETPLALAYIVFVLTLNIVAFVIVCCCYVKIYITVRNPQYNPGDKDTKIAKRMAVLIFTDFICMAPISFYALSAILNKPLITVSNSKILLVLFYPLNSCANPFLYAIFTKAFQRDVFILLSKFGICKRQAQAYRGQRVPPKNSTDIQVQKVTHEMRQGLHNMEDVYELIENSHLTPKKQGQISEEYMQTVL

O=C(O)c1cc(=O)c2ccccc2[nH]1
inactive: [1] | [2] | [3] | [4] | [5]

O=c1[nH]c2cc([N+](=O)[O-])c([N+](=O)[O-])cc2[nH]c1=O
inactive: [1] | [2] | [3] | [4] | [5]

Nc1nc(Cl)nc2c1ncn2[C@@H]1O[C@H](CO)C(O)[C@H]1O (some centres undefined)
inactive: [1] | [2] | [3] | [4]
active: [5] 1.23 µM

CCCCS(=N)(=O)CCC(N)C(=O)O (centres undefined)
inactive: [1] | [2] | [3] | [4] | [5]

C=CCn1c(=O)c2c(nc(-c3ccc(S(=O)(=O)O)cc3)n2C)n(C)c1=O
inactive: [1] | [2] | [3] | [4] | [5]

CN1C2CCCC1CC(NC(=O)c1nn(C)c3ccccc13)C2 (centres undefined)
inactive: [1] | [2] | [3] | [4] | [5]

OC[C@H]1O[C@H](n2cnc3c(N[C@H]4CCC[C@@H]4O)ncnc32)[C@H](O)[C@@H]1O
active: [5] 9.08 µM
inactive: [1] | [2] | [3] | [4]

O=C(O)CNC(=O)C(CS)Cc1ccccc1 (centres undefined)
inactive: [1] | [2] | [3] | [4] | [5]

C=CCN1CCc2cc(O)c(O)cc2C(c2ccccc2)C1 (centres undefined)
inactive: [1] | [2] | [3] | [4] | [5]

O=Nc1c(-c2c(O)[nH]c3cc(Br)ccc23)[nH]c2ccccc12
inactive: [1] | [3]
active: [2] 1.68 µM | [4] 11.4 µM | [5] 1.14 µM

Nc1ncnc2c1ncn2[C@@H]1O[C@H](COP(=O)(O)OP(=O)(O)OP(=O)(O)OP(=O)(O)OC[C@@H]2O[C@H](n3cnc4c(N)ncnc43)[C@@H](O)C2O)C(O)[C@H]1O (some centres undefined)
active: [5] 15 µM
inactive: [1] | [2] | [3] | [4]

C=C1C[C@@]23CC[C@H]4[C@@](C)(CCC[C@@]4(C)C(=O)O)[C@@H]2CC[C@]1(O)C3
inactive: [1] | [2] | [3] | [4] | [5]

CN1CC(O)C(O)C(O)C1CO (centres undefined)
inactive: [1] | [2] | [3] | [4] | [5]

C=C(C)C1CC=C(C(=O)O)CC1 (centres undefined)
inactive: [1] | [2] | [3] | [4] | [5]

c1ccc2occc2c1
active: [14] 13.7 µM
inactive: [1] | [2] | [3] | [4] | [5] | [6] | [7] | [8] | [9] | [10] | [11] | [12] | [13] | [15] | [16] | [17] | [18]

Cn1ccnc1
inactive: [1] | [2] | [3] | [4] | [5] | [6] | [7] | [8] | [9] | [10] | [11] | [12] | [13] | [14] | [15] | [16] | [18] | [19]

Clc1ccc2c(N3CCN(CCCN4CCN(c5ccnc6cc(Cl)ccc56)CC4)CC3)ccnc2c1
inactive: [1] | [2] | [4] | [5]

CCCC[C@@]1(C2CCCC2)Cc2cc(OCC(=O)O)c(Cl)c(Cl)c2C1=O
active: [1] 11.4 µM | [3] 13.9 µM
inactive: [2] | [5]

O=C(c1cc(O)c(O)c([N+](=O)[O-])c1)c1ccccc1F
active: [1] 25.6 µM | [3] 22.8 µM
inactive: [2] | [5]

COc1ccc(C(=O)/C(Cc2cc(OC)c(OC)c(OC)c2)=C(\C(=O)O)c2ccc3c(c2)OCO3)cc1
active: [1] 10.2 µM | [4] 18.8 µM
inactive: [2] | [5]

Brc1c(Br)c(Br)c2[nH]cnc2c1Br
inactive: [2] | [5]
active: [1] 19.6 µM | [3] 6.94 µM

COc1cc(/C=C(\C#N)C(=O)Nc2nnc(C(F)(F)F)s2)ccc1OCc1ccc(C(F)(F)F)cc1C(F)(F)F
inactive: [2] | [5]
active: [1] 6.43 µM | [3] 3.48 µM

Cn1c(=O)c(-c2c(Cl)cccc2Cl)cc2cnc(Nc3ccc(N4CCOCC4)cc3)nc21
inactive: [2] | [3]
active: [1] 4.38 µM | [5] 0.0531 µM
